Data on twelve compounds can be found in PubChem BioAssay (NCATS).

Several values for one entry are separate records, joined by “and”; a condition that tells them apart may be missing. Identical values can stand only once. Inconclusive results are not listed. Activity calls are given as the source filed them. Unless noted, the call rests on the fitted dose curve. Bridge positions count the residues as written; N and C are the ends. Peptide text beside a SMILES is read from it.

Test [1] in a line: Primary qHTS for Huh7 cytotoxicity: counterscreen for inhibitors of MERS-S pseudotyped particle cell entry (AID 1479147). Further: potency means the concentration at half of the fitted maximal effect. To be noted: outcome: dose series up to 57.1 µM unless noted.
The nature of test [2]: Primary qHTS for inhibitors of MERS-S pseudo-typed particle cell entry (AID 1479149). Further: nearly all actives have a fitted effect of over 60% in size. Further: potency means the concentration at half of the fitted maximal effect. On activity change, negative = inhibition: on the % scale 0 is the no-effect control and ±100 the full control effect. To be noted: outcome: dose series up to 57.1 µM unless noted.
Test [3] can be described thus: Primary qHTS for Vero E6 cytotoxicity: counterscreen for inhibitors of SARS-S pseudo-typed particle cell entry (AID 1479150). To be noted: outcome: dose series up to 57.1 µM unless noted.
A short description of test [4]: Primary qHTS for inhibitors of SARS-S pseudo-typed particle cell entry (AID 1479145). Further: nearly all actives have a fitted effect of over 45% in size. On activity change, negative = inhibition: on the % scale 0 is the no-effect control and ±100 the full control effect. To be noted: outcome: dose series up to 57.1 µM unless noted.
A short description of test [5]: Primary qHTS to identify inhibitors of SARS-CoV-2 cell entry (AID 1645846). Further: nearly all actives have a fitted effect of over 45% in size. Particulars: SARS-CoV-2 pseudovirus cell entry assay, luminescence; activity change, negative = inhibition: at 57.1 µM (top of the series) unless noted. The method in brief:
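Luminescence readout (Bright-Glo luciferase) 48 h after pseudoparticle addition. HEK293-ACE2 cells, 1500/well; compound pre-incubation 1 h; Normalized to spike PP and bald PP.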

The nature of test [6]: Cytotoxicity counterscreen for inhibitors of SARS-CoV-2 cell entry (AID 1645845). Further: nearly all actives have a fitted effect of over 50% in size. Further: potency means the concentration at half of the fitted maximal effect. Particulars: outcome: dose series up to 57.1 µM unless noted. The method in brief:
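ATP-content luminescence (ATPLite 1step, 15 min RT) read after 48 h compound exposure of Expi293F cells stably expressing human ACE2; normalized to cells-only wells and media-only wells.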

The target of test [7] is Cytochrome P450 2D6 (Homo sapiens) (UniProt P10635). The test is described as follows: Cytochrome P450 family 2 subfamily D member 6 (CYP2D6) small molecule antagonists: luciferase biochemical (cell-free) qHTS assay (AID 1645840; active means well fitted curve in the direction sought with a large enough effect in the repeat runs; an effect the other way counts as inactive or inconclusive; further: on the % scale 0 is the no-effect control and ±100 the full control effect; nearly all actives have a fitted effect of over 55% in size). The method in brief: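 P450-Glo CYP2D6 system: proluciferin substrate converted by enzyme to luciferin, read by luminescence proportional to activity. Enzyme-substrate mix with compound 10 min at room temperature, then NADPH regeneration 1 h before detection reagent.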
Chain of Cytochrome P450 2D6 (Homo sapiens) (P10635 whole entry, looked up): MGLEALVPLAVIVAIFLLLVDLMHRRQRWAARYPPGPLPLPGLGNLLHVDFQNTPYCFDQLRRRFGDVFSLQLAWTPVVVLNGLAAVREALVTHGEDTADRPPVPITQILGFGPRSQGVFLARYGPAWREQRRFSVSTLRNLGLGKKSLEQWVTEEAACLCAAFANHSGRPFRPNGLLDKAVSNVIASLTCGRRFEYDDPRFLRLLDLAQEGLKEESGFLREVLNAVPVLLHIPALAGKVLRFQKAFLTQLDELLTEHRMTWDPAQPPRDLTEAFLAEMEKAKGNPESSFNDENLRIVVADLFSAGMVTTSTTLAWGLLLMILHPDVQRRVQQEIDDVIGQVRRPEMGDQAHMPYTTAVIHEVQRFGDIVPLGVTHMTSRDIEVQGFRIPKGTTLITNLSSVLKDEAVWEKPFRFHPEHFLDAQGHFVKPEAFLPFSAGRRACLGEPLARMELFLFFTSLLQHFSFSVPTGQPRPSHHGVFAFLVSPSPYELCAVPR

The target of test [8] is Cytochrome P450 2C9 (Homo sapiens) (UniProt P11712). The test is described as follows: Cytochrome P450 family 2 subfamily C member 9 (CYP2C9) small molecule antagonists: luciferase biochemical (cell-free) qHTS assay (AID 1645842; active means well fitted curve in the direction sought with a large enough effect in the repeat runs; an effect the other way counts as inactive or inconclusive; further: on the % scale 0 is the no-effect control and ±100 the full control effect; nearly all actives have a fitted effect of over 55% in size). In short, it runs like this:
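P450-Glo CYP2C9 system: proluciferin substrate with enzyme in mix containing 0.4% BSA, 10 min at room temperature, then NADPH regeneration solution added and incubated 1 h at 37C. Detection reagent stopped reaction; luminescence read after 20 min as RLU.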

Test [9] addresses Glutathione peroxidase 1 (Homo sapiens) (UniProt P07203). The test is described as follows: Primary qHTS Assay for Inhibitors of Recombinant Selenoprotein Glutathione Peroxidase 1 (GPX1) (AID 1845191; active means well fitted curve in the direction sought with a large enough effect; an effect the other way counts as inactive or inconclusive; further: on the % scale 0 is the no-effect control and ±100 the full control effect; nearly all actives have a fitted effect of over 65% in size). The method in brief:
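NADPH consumption tracked by fluorescence at 340/450 nm between t=0 and t=15 min, room temperature. Final mix: 10 nM GPX1, 100 nM glutathione reductase, 1 mM GSH, 0.5 mM NADPH, 0.5 mM cumene hydroperoxide, 0.01% BSA; 30 min compound–enzyme preincubation.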

The nature of test [10]: Confirmatory qHTS to identify inhibitors of SARS-CoV-2 cell entry (AID 1645844). Further: potency means the concentration at half of the fitted maximal effect; nearly all actives have a fitted effect of over 45% in size. The method in brief:
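Luminescence entry read-out after 48 h: spike-pseudotyped MLV particles (Wuhan-Hu-1, 19-aa C-terminal truncation) added to compound-pretreated (1 h) HEK293-ACE2 cells; Data were normalised to bald PP and spike PP wells.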

The nature of test [11]: VSVG counterscreen qHTS to identify inhibitors of SARS-CoV-2 cell entry (AID 1645847). Further: potency means the concentration at half of the fitted maximal effect; nearly all actives have a fitted effect of over 65% in size. In short, it runs like this: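 HEK293-ACE2 cells (Expi293F stably expressing human ACE2) were pretreated with compound for 1 h at 37 °C, then infected with MLV-based VSV-G pseudotyped particles for 48 h. Luciferase luminescence was normalized to VSV-G PP and bald PP wells.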
A short description of test [12]: qHTS Assay for Lipid Storage Modulators (AID 1519). On activity change, negative = inhibition: on the % scale 0 is the no-effect control and ±100 the full control effect. Particulars: Drosophila S3 cells, BODIPY lipid droplet/cell ratio, laser cytometry, cells loaded with oleic acid. The method in brief:
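Cells seeded at 5,000 per well were treated with compounds over a concentration series and loaded with oleic acid (400 uM, as added). Lipid droplet fluorescence (488 nm excitation, 500-530 nm channel) was read by laser-scanning cytometry and normalized to 20 uM Triacsin C.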

The target of test [13] is Ubiquitin carboxyl-terminal hydrolase 1 (Homo sapiens) (UniProt O94782). As to the kind of experiment: Inhibitors of USP1/UAF1: Pilot qHTS (AID 504865; active means well fitted curve in the direction sought with a large enough effect; an effect the other way counts as inactive or inconclusive;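 further: rhodamine fluorescence freed from ubiquitin-rhodamine substrate followed over time; top concentration of the series differs between compounds; on the % scale 0 is the no-effect control and ±100 the full control effect; nearly all actives have a fitted effect of over 35% in size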). The method in brief: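 USP1/UAF1 complex (1nM) preincubated with compound 15 min at room temperature, then Ub-Rho substrate (150nM final) added. Fluorescence read kinetically at 480/540 nm, 6 reads every 60 seconds. Buffer: 50mM HEPES pH 7.8, 0.5mM EDTA, 0.1 mg/ml BSA, 1mM TCEP, 0.01% Tween-20.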
Chain of Ubiquitin carboxyl-terminal hydrolase 1 (Homo sapiens) (O94782 whole entry, looked up): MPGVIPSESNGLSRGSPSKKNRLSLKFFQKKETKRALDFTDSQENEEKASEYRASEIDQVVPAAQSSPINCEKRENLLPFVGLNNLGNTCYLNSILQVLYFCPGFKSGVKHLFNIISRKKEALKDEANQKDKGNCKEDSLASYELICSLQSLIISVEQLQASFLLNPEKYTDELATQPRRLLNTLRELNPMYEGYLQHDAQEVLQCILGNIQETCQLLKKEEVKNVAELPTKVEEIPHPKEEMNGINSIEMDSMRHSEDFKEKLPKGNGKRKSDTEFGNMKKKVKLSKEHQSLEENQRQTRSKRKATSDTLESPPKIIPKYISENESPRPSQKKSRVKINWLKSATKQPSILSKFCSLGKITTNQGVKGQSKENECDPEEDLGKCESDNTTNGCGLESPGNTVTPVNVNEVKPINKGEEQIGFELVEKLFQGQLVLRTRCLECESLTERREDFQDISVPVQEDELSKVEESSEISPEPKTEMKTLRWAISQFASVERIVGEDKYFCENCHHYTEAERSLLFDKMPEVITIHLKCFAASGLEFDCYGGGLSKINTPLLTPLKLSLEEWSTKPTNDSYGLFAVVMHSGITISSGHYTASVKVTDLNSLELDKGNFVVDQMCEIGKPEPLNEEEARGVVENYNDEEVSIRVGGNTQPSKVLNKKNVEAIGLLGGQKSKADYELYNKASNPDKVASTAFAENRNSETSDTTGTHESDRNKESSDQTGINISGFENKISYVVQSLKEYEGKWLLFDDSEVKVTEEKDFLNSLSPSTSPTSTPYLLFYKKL

The target of test [14] is Bile acid receptor (Homo sapiens) (UniProt Q96RI1). The test is described as follows: qHTS assay for small molecule agonists of farnesoid X receptor signaling (AID 588527).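 Further: 0% = vehicle basal and 100% = reference agonist.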 Particulars: HEK293T FXR-UAS-bla, beta-lactamase ratio, 16 h; stronger effect = higher value. The method in brief: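 Read-out: beta-lactamase reporter fluorescence with CCF4 substrate in GeneBLAzer FXR-UAS-bla HEK293T cells, after 16 h compound exposure at 37 C. Response scaled between DMSO basal (0%) and chenodeoxycholic acid at 100 uM (100%).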
Chain of Bile acid receptor (Homo sapiens) (Q96RI1 whole entry, looked up): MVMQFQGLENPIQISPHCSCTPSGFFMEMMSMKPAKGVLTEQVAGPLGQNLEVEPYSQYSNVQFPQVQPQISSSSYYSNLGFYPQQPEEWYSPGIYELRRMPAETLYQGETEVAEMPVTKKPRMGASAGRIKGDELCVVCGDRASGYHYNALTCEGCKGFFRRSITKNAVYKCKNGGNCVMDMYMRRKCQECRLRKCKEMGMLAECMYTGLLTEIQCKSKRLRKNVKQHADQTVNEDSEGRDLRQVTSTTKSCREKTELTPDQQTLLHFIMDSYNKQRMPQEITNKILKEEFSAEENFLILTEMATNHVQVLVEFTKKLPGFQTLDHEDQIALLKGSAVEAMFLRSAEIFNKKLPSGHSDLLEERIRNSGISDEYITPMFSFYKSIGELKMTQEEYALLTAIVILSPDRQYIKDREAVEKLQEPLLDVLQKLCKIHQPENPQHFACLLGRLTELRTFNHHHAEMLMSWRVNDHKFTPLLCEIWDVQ

Test [15] has as its target Peroxisome proliferator-activated receptor delta (Homo sapiens) (UniProt Q03181). As to the kind of experiment: qHTS assay for small molecule agonists of peroxisome proliferator-activated receptor delta signaling (AID 588534).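 Further: 0% = DMSO basal wells and 100% = positive control agonist at 10 µM.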 In short, it runs like this:
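Agonist-mode qHTS; reporter cells, 5 hrs 37 C pre-incubation; compound titration, 18 hrs 37 C; CCF4 dye, 2 hrs RT; fluorescence read. EC50/efficacy via Hill fit.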

In test [16] the target is Peroxisome proliferator-activated receptor gamma (Homo sapiens) (UniProt P37231). The test is described as follows: qHTS assay for small molecule agonists of peroxisome proliferator-activated receptor gamma signaling (AID 588536; active means well fitted curve in the direction sought with a large enough effect in the signal ratio, with a control signal flat, not every such curve was filed as active; the % refers to the signal ratio;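 further: 0% = DMSO basal wells and 100% = rosiglitazone at 2 µM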). In short, it runs like this: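 Beta-lactamase reporter read-out: CCF4 fluorescence (ex 405, em 460/530 nm) after 2 h at RT. HEK293 GeneBLAzer cells were treated for 16 h at 37 C. Hill fits gave EC50 and efficacy versus 2 uM rosiglitazone (100%) and DMSO (0%).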
Chain of Peroxisome proliferator-activated receptor gamma (Homo sapiens) (P37231 whole entry, looked up): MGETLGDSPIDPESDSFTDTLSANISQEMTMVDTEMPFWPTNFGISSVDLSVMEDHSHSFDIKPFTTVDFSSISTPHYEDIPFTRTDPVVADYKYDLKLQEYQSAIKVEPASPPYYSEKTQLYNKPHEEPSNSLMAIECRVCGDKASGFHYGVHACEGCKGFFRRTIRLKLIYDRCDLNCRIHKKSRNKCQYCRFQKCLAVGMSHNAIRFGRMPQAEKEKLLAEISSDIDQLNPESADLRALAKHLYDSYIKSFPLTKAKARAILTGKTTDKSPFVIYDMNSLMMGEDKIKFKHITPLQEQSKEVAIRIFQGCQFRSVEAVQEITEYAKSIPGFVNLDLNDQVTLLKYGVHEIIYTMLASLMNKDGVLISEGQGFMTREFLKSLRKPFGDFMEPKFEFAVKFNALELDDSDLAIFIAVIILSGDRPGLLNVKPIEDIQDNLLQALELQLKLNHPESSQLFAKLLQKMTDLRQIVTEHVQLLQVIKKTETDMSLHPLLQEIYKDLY

Test [17] can be described thus: S16 Schwann cell PMP22 intronic element firefly luciferase assay (AID 624032; active means well fitted curve in the direction sought with a large enough effect; an effect the other way counts as inactive or inconclusive; further: potency means the concentration at half of the fitted maximal effect; nearly all actives have a fitted effect of over 30% in size). In short, it runs like this: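 Luciferase reporter of PMP22 intronic-element expression in stably transfected S16 rat Schwann cells, read by ONE-Glo luminescence after 24 h compound exposure at 37 C. Activity scaled between DMSO (0%) and positive-control PTC124; concentration-effect curves quality-classified.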

Test [18] can be described thus: qHTS assay for small molecule agonists of the antioxidant response element (ARE) signaling pathway (AID 651741; active means well fitted activation curve with a large enough effect in the signal ratio; the % refers to the signal ratio; further: potency means the concentration at half of the fitted maximal effect). In short, it runs like this:
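Beta-lactamase reporter under ARE control in HepG2 cells, 2,000 per well, was induced by 16 h compound treatment at 37 C. Read-out was fluorescence from LiveBLAzer B/G FRET substrate after 2 h at room temperature.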

Test [19] is described as follows: qHTS assay for small molecule agonists of the antioxidant response element (ARE) signaling pathway measured by Nrf2-dependant transcriptional activity (AID 720636; active means well fitted curve in the direction sought with a large enough effect in the repeat runs; an effect the other way counts as inactive or inconclusive;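 further: HepG2 cells with an ARE-driven luciferase reporter; % of control where 0% means no effect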). The method in brief:
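We exposed ARE-luc HepG2 cells, seeded in assay medium with 1% dialyzed FBS and allowed 6 hr to adhere, to test compounds overnight (16 hr, 37 C) before measuring luciferase with ONE-Glo.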

Chain of Peroxisome proliferator-activated receptor delta (Homo sapiens) (Q03181 whole entry, looked up): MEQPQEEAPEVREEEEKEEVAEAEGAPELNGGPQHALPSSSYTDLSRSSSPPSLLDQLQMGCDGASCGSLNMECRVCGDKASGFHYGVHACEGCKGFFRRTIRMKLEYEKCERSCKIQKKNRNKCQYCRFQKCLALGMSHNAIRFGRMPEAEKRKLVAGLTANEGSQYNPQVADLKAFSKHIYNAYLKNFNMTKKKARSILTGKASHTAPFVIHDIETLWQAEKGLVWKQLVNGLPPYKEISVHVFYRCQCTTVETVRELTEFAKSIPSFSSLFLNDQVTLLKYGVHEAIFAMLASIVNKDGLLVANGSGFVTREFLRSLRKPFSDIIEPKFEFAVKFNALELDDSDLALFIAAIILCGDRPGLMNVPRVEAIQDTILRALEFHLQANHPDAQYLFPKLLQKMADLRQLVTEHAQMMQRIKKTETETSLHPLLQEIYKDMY
Chain of Cytochrome P450 2C9 (Homo sapiens) (P11712 whole entry, looked up): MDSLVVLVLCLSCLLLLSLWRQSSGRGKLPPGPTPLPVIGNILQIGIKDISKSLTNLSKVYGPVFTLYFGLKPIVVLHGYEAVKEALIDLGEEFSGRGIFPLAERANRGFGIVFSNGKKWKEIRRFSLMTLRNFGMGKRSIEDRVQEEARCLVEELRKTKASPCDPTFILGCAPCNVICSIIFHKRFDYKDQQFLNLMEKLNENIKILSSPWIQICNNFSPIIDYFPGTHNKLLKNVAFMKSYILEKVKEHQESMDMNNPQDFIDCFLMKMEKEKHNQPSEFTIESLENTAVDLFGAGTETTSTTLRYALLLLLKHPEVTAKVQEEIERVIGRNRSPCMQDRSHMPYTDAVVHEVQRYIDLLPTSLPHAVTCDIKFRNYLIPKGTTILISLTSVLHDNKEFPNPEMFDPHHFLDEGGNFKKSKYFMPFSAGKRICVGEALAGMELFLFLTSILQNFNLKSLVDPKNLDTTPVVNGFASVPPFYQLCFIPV
Chain of Glutathione peroxidase 1 (Homo sapiens) (P07203 whole entry, looked up): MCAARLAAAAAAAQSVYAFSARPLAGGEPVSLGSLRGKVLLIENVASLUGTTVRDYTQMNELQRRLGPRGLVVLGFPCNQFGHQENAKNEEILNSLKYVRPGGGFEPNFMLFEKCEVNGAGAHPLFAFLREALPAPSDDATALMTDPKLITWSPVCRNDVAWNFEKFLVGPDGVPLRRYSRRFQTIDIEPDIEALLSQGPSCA

In the case of `CCCCC(O)c1ccccc1` (configuration not stated), the Potency result in [1], in [2] and in test [3] was “inactive” in each case.
Take `CC(=O)OC1CC(OC2C(O)CC(OC3C(O)CC(OC4CCC5(C)C(CCC6C5CCC5(C)C(C7=CC(=O)OC7)CCC65O)C4)OC3C)OC2C)OC(C)C1O` (configuration not stated): the Potency result in test [4] and in test [2] was “inactive” in each case. Further, the activity change, negative = inhibition in [5] is -96.7%.
Regarding `CC1CC(OC(=O)C(O)c2ccccc2)CC(C)(C)C1` (configuration not stated), the Potency result in test [1], in test [2] and in test [3] was “inactive” each time.
Turning to `NCCCC[C@H](NC(=O)[C@@H]1CCCN1C(=O)[C@@H]1CSSC[C@H](NC(=O)CNC(=O)CNC(=O)CN)C(=O)N[C@@H](Cc2ccc(O)cc2)C(=O)N[C@@H](Cc2ccccc2)C(=O)N[C@@H](CCC(N)=O)C(=O)N[C@@H](CC(N)=O)C(=O)N1)C(=O)NCC(N)=O` (H-GGGCYFQNCPKG-NH2; disulfide 4-9), the Potency result in test [1], in test [2] and in test [3] was “inactive” each time.
Regarding `C/C(O)=C(\C#N)C(=O)Nc1ccc(C(F)(F)F)cc1`, the Potency result in [4] and in test [2] was “inactive” each time. Further, in test [6], the Potency was 8.91 µM (active).
Regarding `NCCS[As](SCCN)c1ccc(Nc2nc(N)nc(N)n2)cc1`, the Potency entry in test [1], in test [2], in test [3], in test [7], in [8] and in test [6] was “inactive” in each case. Also, the Potency entry in test [9] was “inactive”. In addition, the activity change, negative = inhibition in test [5] is -25.6%.
For `CO[C@H]1C[C@H](O[C@@H]2[C@H](C)O[C@H](O[C@@H]3/C(C)=C/C[C@@H]4C[C@@H](C[C@]5(C=C[C@H](C)[C@@H](C6CCCCC6)O5)O4)OC(=O)[C@@H]4C=C(C)C(O)[C@H]5OC/C(=C\C=C\[C@@H]3C)[C@]54O)C[C@@H]2OC)O[C@@H](C)[C@@H]1O` (some centres not stated), the Potency result in [1], in [2], in test [3] and in test [6] was “inactive” in each case. Further, the Potency is 2.71 µM (active) in test [10] and 1.36 µM (active) in [11].
As to `CC[C@H](C)[C@@H]([C@@H](CC(=O)N1CCC[C@H]1[C@H](OC)[C@@H](C)C(=O)NCCc1ccccc1)OC)N(C)C(=O)[C@@H](NC(=O)[C@H](C(C)C)N(C)C)C(C)C`, in test [1], the Potency result is “inactive”.
Still for that read-out and setting: for `O=C(NC1CCN(CCCCC2(C(=O)NCC(F)(F)F)c3ccccc3-c3ccccc32)CC1)c1ccccc1-c1ccc(C(F)(F)F)cc1` the value was 31.6 µM (active).
For `Nc1nc(NC2CC2)c2ncn([C@H]3C=C[C@@H](CO)C3)c2n1`, the Potency result in test [4], in [2] and in test [5] was “inactive” each time.
With `CC(C)C[C@H](NC(=O)CNC(=O)c1cc(Cl)ccc1Cl)B1OC(=O)C(CC(=O)O)(CC(=O)O)O1`, the Potency entry in [4] is “inactive”. In addition, the Potency in test [2] is 1.26 µM (active). Moreover, the activity change, negative = inhibition in test [5] is -97.4%.
In the case of `COc1cc(CNC(=O)CCCC/C=C/C(C)C)ccc1O`, the activity change, negative = inhibition in test [12] (at 57.5 µM (top of the series)) was -5.1% (inactive) and 0.692% (inactive); in [5], -28.1% and -35.9%. Besides, the max response in test [12] (measured here: cell count channel max response) was -0.801% and 21.3%; in test [12] (measured here: lipid channel max response), -2.34% and 21.8%. Besides, the Potency result in test [13], in test [1], in [2], in test [3] and in test [6] was “inactive” in each case. Moreover, the activation in test [14] is -2.84% (inactive) and 4.77% (inactive). Moreover, the call in test [15], in [16] and in [19] was inactive. Besides, the Potency is 9.07 µM (active) in test [17] and 42.2 µM (active) in [18].
